Laboratory results: PubChem BioAssay (Tox21)
Where “and” joins values, the source holds several entries; their conditions need not be identical. Identical values can stand only once. Records with an inconclusive call do not appear. A call without a number means that no potency is given here. Calls of active or inactive are those of the source. Calls follow the shape of the dose curve; as a rule, active = well fitted activation curve with a large enough effect in the signal ratio in the repeat runs, with a control signal flat (not every such curve was filed as active); inconclusive = weak or mixed curves; inactive = flat fitted curve, though single readings scatter; the % refers to the signal ratio.
Potency is read from the fitted curve at half-maximal effect.

Assay: qHTS assay for small molecule activators of the heat shock response signaling pathway (AID 743210)
Details: HeLa HSE-bla reporter, beta-lactamase ratio, 5 h; series mostly up to 62.6 µM
Description: U.S. Tox21 Program National Center for Advancing Translational Sciences [NCATS] NIH Chemical Genomics Center [NCGC] U.S. Environmental Protection Agency [EPA] National Institutes of Environmental Health Sciences [NIEHS] National Toxicology Program [NTP] U.S. Food and Drug Administration [FDA] Tox21 Assay Overview: Various chemicals, environmental and physiological stress conditions may lead to the activation of heat shock response/ unfolded protein response (HSR/UPR). There are three heat shock transcription factors (HSFs) (HSF-1, -2, and -4) mediating transcriptional regulation of the human HSR. To identify the compounds that activate HSR signaling, HSE-bla HeLa cell line (Invitrogen, Carlsbad, CA, USA) containing a beta-lactamase reporter gene under the control of the heat shock response elements was used to screen the Tox21 10K compound library.
Tox21 Assay Protocol Summary: The CellSensor HSE-bla HeLa cells (Invitrogen, Carlsbad, CA, USA) were dispensed at 1500 cells/6uL/well into 1536-well black wall/clear bottom plates using a Multidrop combi (Thermo Fisher Scientific, Waltham, MA) dispenser. After the assay plates were incubated at 37 C and 5% CO2 overnight, 23 nL of compounds dissolved in DMSO, positive controls or DMSO only was transferred to the assay plate by a Pintool station (Kalypsys, San Diego, CA). The plates were incubated at 37 C for 5 h. After 1 uL of LiveBLAzerTM B/G FRET substrate was added using a Flying Reagent Dispenser (Beckman Coulter, Indianapolis, IN, USA), the plates were incubated at room temperature for 2.5 h, and fluorescence intensity was measured by an Envision plate reader (PerkinElmer, Shelton, CT).
With `CNC(=O)Oc1cccc2c1OC(C)(C)O2` the Potency was “inactive”. In the case of `C=CCc1ccc(OC)cc1`, the Potency was “inactive”. In the case of `CC(C)C(=O)OCC(C)(C)C(OC(=O)C(C)C)C(C)C` (stereo not given), the Potency was “inactive”. With `NCc1cccnc1` the Potency was “inactive”. For `CNC(=O)N(C)c1nnc(C(C)(C)C)s1`, the Potency was “inactive”. In the case of `O=P(Oc1ccccc1)(Oc1ccccc1)Oc1ccccc1`, the Potency was “inactive”. With `Brc1ccc(Oc2cc(Br)c(Br)cc2Br)c(Br)c1` the Potency was “inactive”. With `CCC(C)c1cc([N+](=O)[O-])cc([N+](=O)[O-])c1O` (stereo not given) the Potency was “inactive”. For `Cc1ccc2c(c1N)C(=O)c1ccccc1C2=O`, the Potency was “inactive”. For `CCC(CC)Nc1c([N+](=O)[O-])cc(C)c(C)c1[N+](=O)[O-]`, the Potency was “inactive”. In the case of `CCN(N=O)C(N)=O`, the Potency was “inactive”. In the case of `Nc1c(Cl)cc([N+](=O)[O-])cc1Cl`, the Potency was “inactive”. With `O=[N+]([O-])c1c(Cl)c(Cl)c(Cl)c(Cl)c1Cl` the Potency was “inactive”. In the case of `OCC(O)CO`, the Potency was “inactive”. With `COc1ccc(C=O)cc1` the Potency was “inactive”. For `CCOc1cc(C=O)ccc1O`, the Potency was “inactive”. With `NNC(=S)NN` the Potency was 1.79 µM (active) and 4.36 µM (active). With `CCCCC(CC)COC(=O)Cl` (stereo not given) the Potency was “inactive”. With `CC1(C)C(C=C(Cl)Cl)C1C(=O)OC(C#N)c1cccc(Oc2ccccc2)c1` (stereo not given) the Potency was “inactive”. For `CCN(CC)C(=O)/C(Cl)=C(\C)OP(=O)(OC)OC`, the Potency was “inactive”. In the case of `CCOP(=S)(OCC)O/N=C(\C#N)c1ccccc1`, the Potency was “inactive”. For `Cc1c(COC(=O)[C@@H]2[C@H](/C=C(\Cl)C(F)(F)F)C2(C)C)cccc1-c1ccccc1`, the Potency was “inactive”. For `CCCCCCCCOC(=O)c1ccccc1C(=O)OCCCCCCCC`, the Potency was “inactive”. With `N#Cc1cc(Br)c(O)c(Br)c1` the Potency was “inactive”. In the case of `N#CC(Br)Br`, the Potency was “inactive”. With `Cc1cccc(N)c1N` the Potency was “inactive”. With `Oc1cc(Cl)c(Cl)cc1Cl` the Potency was “inactive”. For `Nc1ccc(-c2ccccc2)cc1`, the Potency was “inactive”. For `COP(=S)(OC)Oc1ccc([N+](=O)[O-])cc1`, the Potency was “inactive”. For `C=CCN(CC=C)C(=O)C(Cl)Cl`, the Potency was “inactive”. With `COP(=O)(OC)OC` the Potency was “inactive”. In the case of `C[C@]12CCC(=O)C(O)=C1CC[C@@H]1[C@@H]2CC[C@]2(C)C(=O)CC[C@@H]12`, the Potency was “inactive”. With `CCCCCCCCC(=O)NCc1ccc(O)c(OC)c1` the Potency was “inactive”. In the case of `CCCCCCOC(=O)c1ccccc1C(=O)OCCCCCC`, the Potency was “inactive”. With `COC(=O)c1sccc1S(=O)(=O)NC(=O)Nc1nc(C)nc(OC)n1` the Potency was “inactive”. With `C#C[C@]1(O)CC[C@H]2[C@@H]3CCC4=CC(=O)CC[C@]4(C)[C@H]3CC[C@@]21C` the Potency was “inactive”. For `O=[N+]([O-])c1cccc2ccccc12`, the Potency was “inactive”. For `c1ccc(NNc2ccccc2)cc1`, the Potency was “inactive”. With `CC(C)(C)c1ccccc1O` the Potency was “inactive”. For `CCCCC(CC)COC(=O)c1ccc(C(=O)OCC(CC)CCCC)c(C(=O)OCC(CC)CCCC)c1` (stereo not given), the Potency was “inactive”.
